For 58 molecules, INHIBITION results are on record in ChEMBL document CHEMBL4513216, “Probing the Open Global Health Chemical Diversity Library for Multistage-Active Starting Points for Next-Generation Antimalarials” (ACS Infect Dis, 2020).

SMILES strings stand for the structures. About 8,600 (12%) of roughly 69,000 compounds showed an effect of 50% or more. What follows is part of a selection rich in strong results, with near analogues and random picks from the rest.

The test system of this assay is Plasmodium berghei. Put plainly: Screen against P. berghei liver stage (PbLuc), transformed with Luciferase, at 10uM. Format: functional, HepG2. The note with it: tested at 10 uM.
For the molecule `COc1cccc(S(=O)(=O)N2CCCCC2CCN2CCOCC2)c1` (stereo not drawn), the INHIBITION worked out at 22.6%. For `OC(CN1CCC(CNCc2ccccn2)CC1)c1ccccc1` (stereo not drawn), the INHIBITION is given as -36.1%. Under `Cc1ccnc(SCC(=O)Nc2csc3nc(=O)c(C)nn23)n1` stands 72.8%. Under `NC(=O)c1cc2c(nc1Oc1ccccc1CN1CCCCC1)CCC2` stands 27.4%; under `O=C(Cc1cccnc1)N1CCC(OCc2ccccc2)CC1`, 7.84%. On to `CCc1nc2c(N3CCC4(CC3)CC(=O)N(CC(C)C)C4)ncnc2o1`, for which the INHIBITION stood at 87.2%. Under `O=C1CC(C(=O)NCCN2CCOC2=O)c2cc(F)ccc2N1` (stereo not drawn) stands 36.4%; under `COc1c(Br)c(C(=O)NC2CCCC2)nn1C`, 71.4%. The figure for `CCCc1n[nH]c(C2CN(C(=O)c3cc(C4CC4)on3)CCO2)n1` (stereo not drawn) is 14%; for `Nc1ncccc1CN1CCCn2nc(CCC(=O)NC3CC3)cc2C1` it is 46.1%; for `O=C1Nc2ccccc2CN(CC2CC2)C12CCNC2` (stereo not drawn) it is 46.6%.

`CCn1ncnc1CN(CCOC)Cc1ccc(C)cc1`: the INHIBITION is recorded as 49.9%. The figure for `COc1ccc(CNC(=O)N2CCc3sccc3C2)cc1O` is -45%; for `CC(C)c1nnc(NC(=O)NC2CCN(Cc3ccccc3)C2)s1` (stereo not drawn) it is -15.05%. The figure for `c1ccn2c(SCC3CN=C(N4CCOCC4)S3)ncc2c1` (stereo not drawn) is 0.705%; for `COc1ccc(OC)c(C2CCN(C3CCOCC3)C2)c1` (stereo not drawn) it is -68.6%; for `O=C(CCc1ccc(F)cc1)NCc1ccnc(NC2CC2)c1` it is 53.3%. Take `CC(C)c1nc(C2CCCN2Cc2ccno2)no1` (stereo not drawn): the INHIBITION is 17%. On to `CN(Cc1cccc(F)c1)Cc1nc2c(cnn2C)c(=O)[nH]1`, for which the INHIBITION is on record as 23.7%. The figure for `CN([C@@H]1CCC[C@@H](n2ccnc2)[C@@H]1O)S(=O)(=O)c1cn(C)cn1` is 13.7%; for `CC(C)c1nnsc1CNC(=O)C1CCN(C(=O)C2CC2)CC1` it is 14.9%. In the case of `OC1(CN2CCCCC2)CCN(c2cccc(C(F)(F)F)n2)C1` (stereo not drawn), the INHIBITION worked out at 46.7%.

`CCCc1nnc(NCCc2noc(C3CCCC3)n2)o1`: the INHIBITION amounted to 22.5%. The figure for `Cc1ccc(CN2CC[C@@H]3[C@@H](CO[C@H]3CN3CCN(C)CC3)C2)cc1` is 23.3%. Under `COc1cc(CN(C)C(=O)Nc2cc(C)on2)ccc1SC` stands 40.1%; under `CN(C)Cc1cc(C2CCN(C(=O)C3CC34CCC4)CC2)nn1C` (stereo not drawn), 8.53%; under `CN1CCO[C@H]2CN(C(=O)c3ccoc3)C[C@H]21`, 54.4%.

For the molecule `CS(=O)(=O)Cc1nc(CNc2c(F)cc(F)cc2F)cs1`, the INHIBITION came to 40.4%. On to `CCS(=O)(=O)c1ccccc1N1CCC(NC(=O)c2ccc[nH]2)CC1`, for which the INHIBITION is 18.4%. As to `Cc1nc2c(c(C)c1CC(=O)NCc1ccccc1F)c(=O)[nH]n2C`, the INHIBITION came to 39.2%. Turning to `O=C(c1ccoc1)N1CCC2(CC1)C(=O)N(CC1CC1)c1ccccc12`, the INHIBITION worked out at 29.7%. Turning to `O=C(C1CCOCC1)N1C[C@@H]2OCCN(CCN3CCCC3)[C@@H]2C1`, the INHIBITION came to 46.7%.

For `CC1(C)CC(N(Cc2cccnc2)Cc2cccnc2)CC(C)(C)N1`, the INHIBITION is on record as 64.9%. As for `CC(=O)N1C[C@@H](c2ccsc2)[C@@H]2CN(CC3CCCCC3)CC[C@@H]21`, the INHIBITION is listed as 30.8%. On to `Cc1ccc(F)cc1S(=O)(=O)NCc1cccnc1N(C)C`, for which the INHIBITION is 49.3%. Regarding `CCC1CN(CC(=O)NCCN2CCCC2)c2ccccc2S1` (stereo not drawn), the INHIBITION is recorded as 18.3%. Under `CCN(CC)c1ncc(CNC2CCc3nc(C)nn3C2)s1` (stereo not drawn) stands 4.22%; under `COCC(=O)N1CCCC1c1nc(C)c2c(n1)N(CC(C)C)C(=O)CC2` (stereo not drawn), -16.9%.

With `CC(C)c1n[nH]c(C(=O)Nc2cc[nH]n2)c1Br`, the INHIBITION is 55.9%. The figure for `COc1ccc(N2CCN(CC(O)c3cc(C)ccc3C)CC2)cc1` (stereo not drawn) is 69.8%. The figure for `COc1ccc(CN(C)C2CCN(S(C)(=O)=O)CC2)c2cccnc12` is 30.5%. As to `Cn1cc(C(=O)Nc2cccc(F)c2)ccc1=O`, the INHIBITION was found to be 42.6%. Under `COCCN1CCc2cc(C(=O)N(C)C)c(NCC3CC3)nc2CC1` stands -27.9%; under `c1nc2c(c(NCCCn3cncn3)n1)CCN(CC1CCOC1)CC2` (stereo not drawn), 31.6%. Under `Brc1cccc(-c2noc(C3COCCO3)n2)c1` (stereo not drawn) stands -99.3%; under `O=C(CCc1nccs1)N1CCN(c2nccs2)CC1`, -2.19%; under `Cc1cc(NCc2cc3n(n2)CCCN(C(=O)C2CCC2)C3)nc(N)n1`, 80.2%.

Turning to `COc1ccc(CNC(Cc2cccs2)c2nc(C)c(C)s2)cc1OC` (stereo not drawn), the INHIBITION turned out to be 30.4%.

As for `CCc1c(C(=O)NCC2CCS(=O)(=O)C2)cnn1-c1ccccc1` (stereo not drawn), the INHIBITION is given as 4.71%.

Consider `CC(C)C[C@@H](CO)n1cc(-c2cncnc2)nn1`, for which the INHIBITION worked out at 28.4%. Under `CNC(=O)CCN(C)c1nc(-c2ccncc2)nc2c1CCNC2` stands 35.8%; under `CC(C)CC(=O)NS(=O)(=O)c1ccc2c(c1)OCCCO2`, -7.81%; under `Cn1cccc1C(=O)NC[C@H]1C[C@@H]2CN(C(=O)c3ccco3)C[C@@H]2O1`, 7.7%. As for `CC(C)c1nc2n(n1)CC(Nc1ncnc3c1CCC3)CC2` (stereo not drawn), the INHIBITION came out at 48%. The figure for `Nc1ccc(CC2COc3ccccc3C2)cn1` (stereo not drawn) is 56.3%; for `CSCCc1nc(-c2ccc3c(c2)OCO3)n(C)n1` it is 25.9%.

Turning to `Cc1nnc(NC(=O)NC(C)Cn2cccn2)s1` (stereo not drawn), the INHIBITION was determined as -21.9%. Under `NC(=O)CN1CCN(C(=O)c2cc(Cl)cc3cccnc23)CC1` stands 13.4%.
